Only some compounds are listed: those with a hit (about 1.3% of all), similar ones and a draw of the others.
PTAP TSG101 blk – qHTS Assay for Iinhibitors of HIV-1 Budding by Blocking the Interaction of PTAP/TSG101 | Tumor susceptibility gene 101 protein (Homo sapiens), Q99816 | Fluorescence polarization, FITC-PTAP peptide / Tsg101 binding | Potency, µM (top dose mostly 115 µM), without a hit: top-dose activity change, negative = inhibition, usual class: inhibitors | 340,000 tested, under 10 active | AID 493005, 2010; active = well fitted inhibition curve with a large enough effect in the main read-out, with a control signal flat, not every such curve was filed as active; inconclusive = small, poorly fitted or top-dose-only effect, or effect the other way, or a change in a side signal; inactive = no such curve, though single readings can be large or run the other way; also: potency is read from the fitted curve at half-maximal effect; % of control where 0% means no effect
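Tsg101 binding domain (10 uM final) was mixed with compound and a FITC-labeled PTAP peptide (50 nM final) in HEPES pH 7.5 buffer with NaCl, Tween 20, EDTA and TCEP; fluorescence polarization was read after 20 min at r.t.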
BRCA1 expr act – qHTS Assay to Identify Small Molecule Activators of BRCA1 Expression; MCF7-BRCA1-FFLuc reporter, luminescence, 48 h; response scale: scaled: vehicle 0%, 10 µM genistein 100%; Potency, µM (highest dose often 46.1 µM), for the others: at the top dose activation, usual class: activators; 380,000 tested, 1.1% active; AID 624202, 2012; active = well fitted activation curve with a large enough effect; inconclusive = small, poorly fitted or top-dose-only effect; inactive = no such curve, though single readings can be large or run the other way; also: potency is read from the fitted curve at half-maximal effect; nearly all actives have a fitted effect of over 80% in size
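MCF7-BRCA1-FFLuc cells, 2000/well in phenol-red-free MEM, attached 2 h then treated 48 h at 37 C. Luciferase luminescence read 15 min after reagent; normalized to genistein maximum activation (10microM) and DMSO, concentration-response fitted.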
PKM2 activator – qHTS Assay for Activators of Human Muscle isoform 2 Pyruvate Kinase. Pyruvate kinase PKM (Homo sapiens), P14618. purified PKM2, Kinase-Glo ATP luminescence, activation; response scale: 0% is enzyme alone, no compound. Potency, µM (top dose mostly 57.5 µM), inactives show at the top dose activation, actives largely listed as activators. 260,000 tested, 0.34% active. AID 1631, 2009; active = well fitted activation curve with a large enough effect; inconclusive = small, poorly fitted or top-dose-only effect; inactive = no such curve, though single readings can be large or run the other way; also: potency is read from the fitted curve at half-maximal effect; % is scaled to controls: 0 for no effect and ±100 for the full control effect; nearly all actives have a fitted effect of over 55% in size
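Kinase-Glo luminescence reports ATP generated from ADP (0.1 mM) and PEP (0.5 mM) by purified hPK-M2 after 1 h at room temperature, pH 7.2 imidazole buffer; intermediate enzyme activity allows detecting inhibitors and activators.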
IL2 activator – qHTS of IL-2 Activators; IL-2 activation reporter assay, cell-based qHTS; stimulated with anti-CD3/CD4/CD28 beads; in transgenic mouse T cells; activation, % (series mostly up to about 46 µM); 360,000 tested, 0.065% active; also: 0% is about no effect
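Quantitative HTS in unstimulated transgenic mouse T cells, with memory T cells as non-tolerant control and PMA/ionomycin as tolerance-bypass control. Compound pretreatment lasted 60 minutes before 18 h bead stimulation; EGFP/DsRed fluorescence read.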
TRPML1 ag – qHTS for Agonists of the Human Mucolipin Transient Receptor Potential 1 (TRPML1) | 410,000 tested, 0.12% active | Mucolipin-1 (Homo sapiens), Q9GZU1 | TRPML1-expressing cells, Ca2+ dye fluorescence, FDSS | AID 624414, 2012 | activation, % (concentration not given with the values); also: 0% is about no effect
Target sequence (Q9GZU1 whole entry, looked up): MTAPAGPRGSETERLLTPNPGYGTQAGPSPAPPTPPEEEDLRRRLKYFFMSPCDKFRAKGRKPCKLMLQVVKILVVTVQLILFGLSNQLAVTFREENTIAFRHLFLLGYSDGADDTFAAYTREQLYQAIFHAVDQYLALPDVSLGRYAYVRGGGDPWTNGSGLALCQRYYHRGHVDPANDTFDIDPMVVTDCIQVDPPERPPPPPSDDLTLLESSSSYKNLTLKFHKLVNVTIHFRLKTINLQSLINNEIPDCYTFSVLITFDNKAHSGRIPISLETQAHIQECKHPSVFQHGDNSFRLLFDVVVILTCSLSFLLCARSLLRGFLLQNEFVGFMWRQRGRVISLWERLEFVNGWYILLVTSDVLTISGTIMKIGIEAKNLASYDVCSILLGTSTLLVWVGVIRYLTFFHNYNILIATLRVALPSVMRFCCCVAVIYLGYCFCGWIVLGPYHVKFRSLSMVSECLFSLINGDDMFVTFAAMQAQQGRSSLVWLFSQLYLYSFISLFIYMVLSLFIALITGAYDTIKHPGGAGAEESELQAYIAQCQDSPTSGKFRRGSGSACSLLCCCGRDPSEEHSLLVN
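Agonist activity was taken from a 110 s kinetic Ca2+ dye read on the FDSS after pinning compounds onto TRPML1-DL cells. The cells were seeded at 1,500/well with Tet inducer, incubated about 16 h, then dye-loaded at room temperature.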
TRPML1 blocker – qHTS for Inhibitors of the Human Mucolipin Transient Receptor Potential 1 (TRPML1); Mucolipin-1 (Homo sapiens), Q9GZU1; TRPML1-inducible cells, Ca2+ dye fluorescence, FDSS; active compounds read low; inhibition of EC80 agonist-evoked calcium signal; activity change, negative = inhibition, % (test concentration not listed); 390,000 tested, 0.02% active; in the data active = activity change below about -50%; inconclusive = between about -30% and that limit;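 also: stimulus is agonist 54-4 at its EC80 concentration; % is scaled to controls: 0 for no effect and ±100 for the full control effect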
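Tet-induced TRPML1-DL cells loaded with Ca8 no-wash calcium dye were read kinetically on FDSS. Compound addition was followed by EC80 agonist 54-4 (4 uM final); inhibition was read over 110 s.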
The depositor's hits bear a star; ? = inconclusive; / = no result given; [ ] = another dose, or the depositor's remark. Rule as the data show it, unless noted: active = activation above about 50%; inconclusive = mostly about 30% to 49%; inactive = weaker than that.

SMILES	PTAP TSG101 blk	BRCA1 expr act	PKM2 activator	IL2 activator	TRPML1 ag	TRPML1 blocker
O=C(c1cc(-c2ccc(Cl)c(Cl)c2)on1)N1CCOCC1	0%	1.3µM*	-3%	1	0	6
O=C(Nc1ccccc1F)NC1CC1	-1%	19%	4%	-1	1	0
CCc1ccc(-c2nc(CS(=O)CC(=O)NCCc3ccc(C)cc3)c(C)o2)cc1 (stereo not given)	/	/	/	/	0	-3
Cc1ccc(CSc2nc3cccnc3n2Cc2nc(-c3ccccc3F)oc2C)cc1	/	/	/	/	1	17
C=CCSc1nnc(-c2ccc(Cl)cc2Cl)o1	-6%	?	-3%	0	1	5
Cc1cccc(-c2noc(C3CC(=O)N(c4ccc5c(c4)OCCO5)C3)n2)c1 (stereo not given)	/	/	/	/	2	2
O=C(CNC(=O)c1ccc(Cl)cc1)c1ccc(Cl)cc1	0%	11µM*	/	0	1	13
O=C(CC1C(=O)N(c2ccc(F)cc2)C(=O)N1Cc1ccc2c(c1)OCO2)Nc1ccc(Cl)cc1 (stereo not given)	/	/	/	/	0	12
O=C(CCSc1ccc(Cl)cc1)N1CCCCCC1	-3%	13µM*	-2%	-1	-1	3
O=C1NC(=S)S/C1=C/c1ccc(N2CCOCC2)o1	?	30%	-55%	1	28	-3
CC(=O)c1c(C)[nH]c(C(=O)Nc2ccc(S(=O)(=O)N(C)C)cc2)c1C	-3%	-17%	7.1µM*	0	1	3
O=C(Nc1cccnc1)Nc1cc(Cl)cc(Cl)c1	-2%	-41%	3%	-7	0	-6
O=C(O)c1cc(N/N=C/c2c[nH]c3ccccc23)ccc1Cl	-4%	3.2µM*	1%	0	-1	36
Cc1ccc(N=C2NC(=O)/C(=C/c3cccn3C)S2)cc1C	-2%	2%	1%	4	2	1
Cc1cccc(Nc2ncc3c(n2)CC(C)CC3=O)c1 (stereo not given)	-2%	5µM*	-4%	0	0	4
COC(=O)c1cc(C(=O)c2cccc(Cl)c2Cl)cn1C	-3%	1%	25µM*	3	2	-6
Cc1sc(C(C2C(=O)CC(C)(C)CC2=O)C2C(=O)CC(C)(C)CC2=O)cc1[N+](=O)[O-]	-8%	-5%	18µM*	-1	0	9
CCCCOC(=O)Nc1ccc(C(C)C)cc1	-7%	11µM*	7%	-1	11	-21
COc1cccc(-c2nn(Cc3ccccc3)cc2CO)c1	-6%	13µM*	4%	-3	0	-6
C=CCNc1nc(NC2CCN(C)CC2)c2cc(OC)c(OC)cc2n1	/	-3%	/	/	0	/
CCOc1ccc(CC(=O)Nc2c(C(=O)c3ccc(F)cc3)oc3ccc(Cl)cc23)cc1OCC	/	12%	/	/	-1	-8
C[N+]1(CC(=O)c2ccc(Cl)cc2)CCOCC1	/	/	/	/	0	/
COc1cc2nc(N3CCN(C)CC3)nc(NC3CCN(Cc4ccccc4)CC3)c2cc1OC	/	-39%	/	/	0	/
Cn1cnnc1SCC(=O)Nc1ccc2nc(SCc3ccccc3F)sc2c1	-7%	4µM*	-9%	1	0	16
COc1ccc2c(c1)c1c(c(=O)n(-c3ccc(OC)c(OC)c3)c(=O)n1Cc1ccc(F)cc1)n2C	/	7%	/	/	0	7
SMILES	PTAP TSG101 blk	BRCA1 expr act	PKM2 activator	IL2 activator	TRPML1 ag	TRPML1 blocker
O=C(Nc1cc(Cl)cc(Cl)c1)c1ccc(F)c(S(=O)(=O)N2CCN(c3ccccc3F)CC2)c1	/	/	/	/	1	-1
Cc1cc(C(=O)NCCc2ccccc2)ccc1[N+](=O)[O-]	-8%	6.3µM*	9%	0	0	-4
O=C(O)c1cc(N/N=C/c2ccc(-c3ccccc3)cc2)ccc1Cl	-4%	?	/	2	1	11
CC(C)SCCCCOc1ccc2ccccc2c1	-1%	8.9µM*	-2%	0	0	-5
Cc1cc(/C=C2/NC(=O)N(c3ccccc3)C2=O)c(C)n1-c1cccnc1	-1%	1.3µM*	-7%	-5	-1	5
CC(=O)Nc1ccc(C(=O)COC(=O)c2cccs2)c(F)c1	-3%	14µM*	/	1	0	-5
COc1ccc(N2CC(NC(=O)C(=O)c3c[nH]c4ccccc34)CC2=O)cc1 (stereo not given)	/	/	/	/	1	0
CCn1c(O)c(/C=N/N=C/c2ccc(OC)cc2)c2cc(C3=NNC(=O)CC3)ccc21	?	-6%	-7%	215*	1	11
COc1cccc(NC(=O)CN(c2ccc([N+](=O)[O-])cc2)S(=O)(=O)c2ccccc2)c1	-1%	0%	4µM*	0	-1	-4
Oc1ccccc1-c1nnc(COc2ccc(Cl)cc2Cl)o1	0%	13µM*	0%	2	0	-7
Cn1c(SCc2ccc(F)cc2)nnc1-c1cccs1	-6%	4.5µM*	14%	-2	1	2
Cc1ccc(S(=O)(=O)N2CCN(C(=O)CSc3nncs3)CC2)cc1	-10%	0%	18µM*	0	1	-6
COc1ccc(C2CC2/C(=N/OC(=O)c2cccs2)c2ccccc2)cc1 (stereo not given)	-1%	7.1µM*	-2%	-1	0	-7
COc1ccccc1/C=C/c1nc2ccccc2s1	/	24%	/	/	-1	/
N#C/C(=C\c1ccc(-c2ccc(C(=O)O)cc2)o1)c1nc2ccccc2[nH]1	?	54%	10%	?	61*	7
CCc1nc(SCC(=O)Nc2nnc(C(C)C)s2)n[nH]1	1%	60%	/	-2	0	12
Brc1cccc[n+]1Cc1ccc(C[n+]2ccccc2Br)cc1	/	10%	/	/	0	/
COc1ccc(C(=O)Nc2cccc(-c3ccc(N4CCOCC4)nn3)c2)cc1OC	1%	84%	/	-5	-1	9
CCCn1nc(NC(=O)c2ccccn2)c2cc3cc(C)ccc3nc21	-2%	11µM*	-22%	3	0	26
O=C1c2cccc3c(N4CCCCC4)ccc(c23)C(=O)N1c1cccc(O)c1	?	43%	-3%	?	88*	-16
